Source: PubChem BioAssay (NCI)
Several values for one entry are separate records, joined by “and”; a condition that tells them apart may be missing. Equal values may be shown once. About 83,000 compounds went through this panel and 20% of them were active in at least one assay; those are over-represented in the sample as a whole.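 In brief: 96-well plates, 48 h treatment, single concentration, percent growth endpoint.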 Values without a mark were called inactive. Activity calls are given as the source filed them. Rule for the calls: active = growth percent below 10; inactive = the rest.

test system: MDA-MB-468 breast; assay: NCI-60 one-dose screen, 48 h (100 = growth as untreated, 0 = no growth, -100 = all killed); conditions: 10 µM unless noted

| Compound | growth |
| --- | --- |
| CN1C(=O)NC(c2ccc3c(c2)OCO3)C=C1c1ccccc1 (stereo not given) | 98.2% |
| COc1ccc(C2CC(c3ccc(Nc4ccnc5cc(Cl)ccc45)cc3)=NN2C(C)=O)cc1 (stereo not given) | 65.3% |
| Cn1c(=O)c2nc(SCc3ccccc3)n(C)c2n(C)c1=O | 103% |
| CC[C@@H](C)/C=C(C)/C=C/C(=O)c1c(O)c(-c2ccc(OC(=O)[C@@]34CC[C@@](C)(C(=O)O3)C4(C)C)cc2)cn(O)c1=O | -4.05% (active) |
| CCN1C(=S)N(CC)C2C1NN=C1SC(c3ccccc3)=CC(=O)N12 (stereo not given) | 92.6% |
| COc1cc2c3c(n([C@H]4CCOC4)c(=O)c2cc1OC)-c1cc2c(cc1C3=O)OCO2 | 31.3% |
| Cn1c2ccccc2c2c3c(c4c5ccc(Br)cc5oc4c21)C(=O)N(O)C3=O | 46.2% |
| CCn1cc(-c2cc(-c3ccc(Cl)cc3)nc(N)n2)c(-c2ccc(Br)cc2)n1 | 72.7% |
| CCOC(=O)C1=C(N)Oc2c(sc3c(C)cccc23)C1c1ccc(OC)cc1 (stereo not given) | 0.934% (active) |
| COc1cc(CNC(=O)Cc2ccccc2)ccc1OCc1cn(-c2ccc(F)cc2)nn1 | 99.8% |
| CC[C@@]12C=CCN3CC[C@]4(c5cc(NC(=O)COc6cc(OCC(=O)Nc7cc8c(cc7OC)N(C)[C@H]7[C@@](O)(C(=O)OC)[C@H](OC(C)=O)[C@]9(CC)C=CCN%10CC[C@]87[C@@H]%109)cc7oc(-c8ccccc8)cc(=O)c67)c(OC)cc5N(C)[C@@H]4[C@](O)(C(=O)OC)[C@H]1OC(C)=O)[C@H]32 | 72% |
| COc1ccc(Cn2cc(C(=O)N=Nc3c(O)[nH]c4ccc(Br)cc34)nn2)cc1 | 96.8% |
| Cc1ncc(C(=O)Nc2ccc(CN3CCN(C)CC3)c(C(F)(F)F)c2)cc1C#Cc1cnc2cccnn12 | 7.08% (active) |
| Cn1c(N2NC(=O)C(N=Nc3ccc(S(N)(=O)=O)cc3)C2=O)nc(-c2ccco2)c(C#N)c1=O (stereo not given) | -17.9% (active) |
| O=C1/C(=C/c2ccc(O)c(O)c2)COc2ccc(-c3ccccc3)cc21 | 6.16% (active) |
| C=C1SC(=Nc2ccccc2Cl)N(C(=O)c2sc3ccccc3c2Cl)C1(C)C | 50% |
| COc1cc(OC)c(/C=C/S(=O)(=O)Cc2ccc(OC)c(N)n2)c(OC)c1 | 13.5% |
| Cn1cc(-c2nnc(-c3cn(C)c4ncc(Br)cc34)s2)c2cc(Br)ccc21 | 101% |
| COc1ccc(C(=O)c2cc(OC)c(OC)c(OC)c2)cc1/C=C/C(=O)c1ccc(OC)c(OC)c1 | 8.42% (active) |
| CC(C)NC(=O)N1C(=O)CCC1NNC(=O)c1ccc([N+](=O)[O-])cc1 (stereo not given) | 114% |

| Compound | growth |
| --- | --- |
| COc1ccc2c(c1)sc1nc(-c3ccccc3)c(-c3ccsc3)n12 | 32.5% |
| COc1ccc(-c2c(-c3cc4c(c(OC)c3OC)OCO4)noc2N)cc1 | -6.43% (active) |
| COc1ccc(-c2nc(/C=N/Nc3cc(C)nc4ccc(Cl)cc34)c(C)o2)cc1 | -73.7% (active) |
| Oc1cccc(-c2nc(N3CCOCC3)c3c4c(sc3n2)CCCC4)c1 | 46.1% |
| CCN(CC)Cc1cc2[nH]c3c4ccc(Cl)cc4ncc3c2cc1OC | -12.8% (active) and -25.8% (active) |
| Nc1cc2ccccc2c(O)c1O | -3.32% (active) |
| COc1ccc(CCOc2cc3c(cc2OC)CCN(C(=O)NCc2cocn2)C3c2ccc(C)cc2C)cc1 (stereo not given) | 3.86% (active) |
| CSc1nc(=O)n(Cc2ccc(Cl)cc2)c(=O)[nH]1 | 121% |
| CNc1nc2ncn(C)c2c(=O)[nH]1 | 101% |
| c1ccc2oc(-c3cnc4nonc4n3)cc2c1 | 98.9% |
| COc1nc2ccccc2cc1/C=[N+](\[O-])c1ccccc1 | 88.6% |
| CCN(CC)CCN1C(=O)c2c(c3c4cccnc4[nH]c3c3ccc4ccccc4c23)C1=O | 63.3% |
| O=C(NCCNc1nccc(-c2c(-c3cccc(O)c3)nc3sccn23)n1)c1cccc(C(F)(F)F)c1 | 70.5% |
| COC(=O)/C=C/c1c(C2(C)NC(=O)c3ccccc3N2)c(=O)oc2ccc(Cl)cc12 (stereo not given) | 88.7% |
| CC1(C)CC[C@]23CC[C@]4(C)[C@H](CC[C@@H]5[C@@]6(C)CCCNC(C)(C)[C@@H]6CC[C@]54C)[C@H]2[C@H]1OC3 | -50.5% (active) |
| O=C(/C=C/c1ccc[nH]1)c1ccc(-n2ccc(C(F)(F)F)n2)c(F)c1 | 60.4% |
| COc1ccc(-c2cn[nH]c2-c2cc(OC)c(OC)c(OC)c2)cc1OCc1ccccc1 | -5.94% (active) |
| NC(=O)c1cccc(-c2cc(C(N)=O)ccc2Cl)c1 | 53.4% |
| COc1cc2nc(-c3ccc(C(F)(F)F)cc3)cc(OCCCNCC3CCCO3)c2cc1OC (stereo not given) | 14.2% |
| CCCCCCCCN(CCCCCCCC)C(=N)c1ccnc2ccccc12 | -75.5% (active) |
